# Data reported in the supplement of paper PMC10849652.
# About 7,900 targets were measured; listed, in parts, are those with a hit and a random draw of the rest. About 0.6% of all pairs of compound and target were hits. Values without a mark were called inactive.
# Experiments:
# Test in all cases: log2 fold change, soluble protein after heating vs DMSO (PISA); higher = thermal stabilisation; K562 cells, 10 uM, 30 min; active = over 0.2 and 3.5 SD of the protein, either way, in both replicates (recomputed)
# bafetinib = compound: Cc1ccc(NC(=O)c2ccc(CN3CC[C@H](N(C)C)C3)c(C(F)(F)F)c2)cc1Nc1nccc(-c2cncnc2)n1 [bafetinib]
# How it was run: (§1)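 Soluble protein was quantified by TMTpro 16plex LC-MS/MS after channel sums were equalised. It was obtained as the supernatant after 21,000xg for 90 min from pooled aliquots of K562 cells (2×10^6 cells/mL, 10 μM compound, 30 min) heated for 3 min across 48°C-58°C and extracted in PBS with 0.5% NP-40 at 4°C. Thermal stability values are relative to control samples and come from duplicates. They are given as log2 fold changes.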
# [1] = compound: Cc1cccc(CC(=O)N2CCc3c2ccc(-c2cn(C)c4ncnc(N)c24)c3F)n1
# How it was run: as §1
# nilotinib = compound: Cc1cn(-c2cc(NC(=O)c3ccc(C)c(Nc4nccc(-c5cccnc5)n4)c3)cc(C(F)(F)F)c2)cn1 [nilotinib]
# How it was run: as §1
# [2] = compound: Cc1nc(Nc2n[nH]c3c2CN(C(=O)N[C@H](CN(C)C)c2ccccc2)C3(C)C)c2sccc2n1
# How it was run: as §1
# dasatinib = compound: Cc1nc(Nc2ncc(C(=O)Nc3c(C)cccc3Cl)s2)cc(N2CCN(CCO)CC2)n1 [dasatinib]
# How it was run: as §1
# [3] = compound: Cc1ncc(-c2ccnc(Nc3ccc(S(C)(=O)=O)cc3)n2)n1C(C)C
# How it was run: as §1
# [4] = compound: Cn1cc(-c2ccc3c(c2)CCN3C(=O)Cc2cccc(C(F)(F)F)c2)c2c(N)ncnc21
# How it was run: as §1
# [5] = compound: Cn1cc(-c2ccc3nnc(C(F)(F)c4ccc5ncccc5c4)n3n2)cn1
# How it was run: as §1
# tipifarnib = compound: Cn1cncc1[C@@](N)(c1ccc(Cl)cc1)c1ccc2c(c1)c(-c1cccc(Cl)c1)cc(=O)n2C [tipifarnib]
# How it was run: as §1
# mubritinib = compound: FC(F)(F)c1ccc(/C=C/c2nc(COc3ccc(CCCCn4ccnn4)cc3)co2)cc1 [mubritinib]
# How it was run: as §1
# UniProt Q9UBD5, sequence (Q9UBD5 whole entry, looked up): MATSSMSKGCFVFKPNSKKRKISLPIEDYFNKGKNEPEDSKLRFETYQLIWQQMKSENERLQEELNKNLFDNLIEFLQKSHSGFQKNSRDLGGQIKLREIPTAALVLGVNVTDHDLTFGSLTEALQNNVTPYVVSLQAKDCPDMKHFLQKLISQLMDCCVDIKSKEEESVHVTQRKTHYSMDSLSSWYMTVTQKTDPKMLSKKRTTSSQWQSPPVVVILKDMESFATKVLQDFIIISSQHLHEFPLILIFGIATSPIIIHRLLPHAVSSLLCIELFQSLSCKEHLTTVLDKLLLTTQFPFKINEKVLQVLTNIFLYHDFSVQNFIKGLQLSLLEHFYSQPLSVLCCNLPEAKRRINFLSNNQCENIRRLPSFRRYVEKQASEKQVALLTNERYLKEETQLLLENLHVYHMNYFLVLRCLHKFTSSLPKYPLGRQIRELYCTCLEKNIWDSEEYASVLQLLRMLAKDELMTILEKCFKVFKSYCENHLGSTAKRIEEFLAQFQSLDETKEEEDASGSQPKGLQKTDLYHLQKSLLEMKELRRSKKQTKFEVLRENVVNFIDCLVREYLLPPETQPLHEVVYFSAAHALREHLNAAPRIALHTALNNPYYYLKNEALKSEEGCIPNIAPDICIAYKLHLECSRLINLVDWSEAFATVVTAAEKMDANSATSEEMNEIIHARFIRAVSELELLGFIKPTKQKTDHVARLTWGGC
# UniProt O43809, sequence (O43809 whole entry, looked up): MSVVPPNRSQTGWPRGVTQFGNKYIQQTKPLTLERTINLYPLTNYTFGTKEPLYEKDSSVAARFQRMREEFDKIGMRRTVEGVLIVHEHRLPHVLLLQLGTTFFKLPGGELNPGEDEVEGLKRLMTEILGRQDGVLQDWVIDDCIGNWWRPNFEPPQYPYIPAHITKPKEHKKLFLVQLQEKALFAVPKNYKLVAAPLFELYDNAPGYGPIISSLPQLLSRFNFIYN
# UniProt Q8N543, sequence (Q8N543 whole entry, looked up): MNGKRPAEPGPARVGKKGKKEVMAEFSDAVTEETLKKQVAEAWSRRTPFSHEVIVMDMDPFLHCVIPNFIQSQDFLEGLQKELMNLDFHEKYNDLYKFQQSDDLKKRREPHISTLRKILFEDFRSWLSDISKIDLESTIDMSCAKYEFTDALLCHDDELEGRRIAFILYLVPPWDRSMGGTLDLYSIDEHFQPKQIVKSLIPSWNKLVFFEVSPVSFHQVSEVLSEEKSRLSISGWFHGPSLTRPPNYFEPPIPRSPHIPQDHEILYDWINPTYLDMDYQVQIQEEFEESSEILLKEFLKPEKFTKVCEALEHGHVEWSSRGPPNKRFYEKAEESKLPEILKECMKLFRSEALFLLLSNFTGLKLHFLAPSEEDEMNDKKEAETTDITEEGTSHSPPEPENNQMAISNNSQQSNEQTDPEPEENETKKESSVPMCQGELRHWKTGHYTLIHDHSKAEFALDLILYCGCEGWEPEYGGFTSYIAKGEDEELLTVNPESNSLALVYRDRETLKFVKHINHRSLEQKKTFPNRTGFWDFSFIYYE
# UniProt O75251, sequence (O75251 whole entry, looked up): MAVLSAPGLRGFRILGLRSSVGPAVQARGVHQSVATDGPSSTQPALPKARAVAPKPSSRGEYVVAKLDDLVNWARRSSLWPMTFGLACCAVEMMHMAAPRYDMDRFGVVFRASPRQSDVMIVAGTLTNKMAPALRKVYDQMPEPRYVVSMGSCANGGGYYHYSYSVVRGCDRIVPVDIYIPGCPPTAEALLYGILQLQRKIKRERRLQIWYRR
# UniProt Q8NCE2, sequence (Q8NCE2 whole entry, looked up): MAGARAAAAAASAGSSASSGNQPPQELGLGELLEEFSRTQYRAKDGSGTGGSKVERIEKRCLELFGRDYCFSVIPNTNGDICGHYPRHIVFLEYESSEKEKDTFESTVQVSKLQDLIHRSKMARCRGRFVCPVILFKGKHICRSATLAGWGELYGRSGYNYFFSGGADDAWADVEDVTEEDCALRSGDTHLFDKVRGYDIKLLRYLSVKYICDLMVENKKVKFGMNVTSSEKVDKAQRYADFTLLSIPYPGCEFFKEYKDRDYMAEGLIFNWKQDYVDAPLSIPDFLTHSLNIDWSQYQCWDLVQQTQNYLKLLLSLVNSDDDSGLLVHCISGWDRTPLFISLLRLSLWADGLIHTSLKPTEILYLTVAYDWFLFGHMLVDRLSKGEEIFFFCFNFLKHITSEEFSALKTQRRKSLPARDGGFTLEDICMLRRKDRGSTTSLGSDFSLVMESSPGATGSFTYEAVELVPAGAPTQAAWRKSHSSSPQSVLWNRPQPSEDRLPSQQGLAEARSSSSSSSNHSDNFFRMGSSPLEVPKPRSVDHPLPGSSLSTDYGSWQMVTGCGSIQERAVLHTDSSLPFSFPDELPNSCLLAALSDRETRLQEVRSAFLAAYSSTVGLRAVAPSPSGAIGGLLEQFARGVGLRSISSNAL
# UniProt Q9BRA0, sequence (Q9BRA0 whole entry, looked up): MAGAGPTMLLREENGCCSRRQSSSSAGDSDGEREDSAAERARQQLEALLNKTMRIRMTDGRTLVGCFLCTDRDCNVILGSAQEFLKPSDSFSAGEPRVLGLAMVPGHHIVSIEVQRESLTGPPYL
# UniProt P25208, sequence (P25208 whole entry, looked up): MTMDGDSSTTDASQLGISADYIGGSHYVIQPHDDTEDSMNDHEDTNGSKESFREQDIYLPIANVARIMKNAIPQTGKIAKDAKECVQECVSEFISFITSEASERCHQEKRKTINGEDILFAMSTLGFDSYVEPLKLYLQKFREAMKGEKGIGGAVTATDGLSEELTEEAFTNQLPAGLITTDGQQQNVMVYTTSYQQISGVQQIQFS
# UniProt P43246, sequence (P43246 whole entry, looked up): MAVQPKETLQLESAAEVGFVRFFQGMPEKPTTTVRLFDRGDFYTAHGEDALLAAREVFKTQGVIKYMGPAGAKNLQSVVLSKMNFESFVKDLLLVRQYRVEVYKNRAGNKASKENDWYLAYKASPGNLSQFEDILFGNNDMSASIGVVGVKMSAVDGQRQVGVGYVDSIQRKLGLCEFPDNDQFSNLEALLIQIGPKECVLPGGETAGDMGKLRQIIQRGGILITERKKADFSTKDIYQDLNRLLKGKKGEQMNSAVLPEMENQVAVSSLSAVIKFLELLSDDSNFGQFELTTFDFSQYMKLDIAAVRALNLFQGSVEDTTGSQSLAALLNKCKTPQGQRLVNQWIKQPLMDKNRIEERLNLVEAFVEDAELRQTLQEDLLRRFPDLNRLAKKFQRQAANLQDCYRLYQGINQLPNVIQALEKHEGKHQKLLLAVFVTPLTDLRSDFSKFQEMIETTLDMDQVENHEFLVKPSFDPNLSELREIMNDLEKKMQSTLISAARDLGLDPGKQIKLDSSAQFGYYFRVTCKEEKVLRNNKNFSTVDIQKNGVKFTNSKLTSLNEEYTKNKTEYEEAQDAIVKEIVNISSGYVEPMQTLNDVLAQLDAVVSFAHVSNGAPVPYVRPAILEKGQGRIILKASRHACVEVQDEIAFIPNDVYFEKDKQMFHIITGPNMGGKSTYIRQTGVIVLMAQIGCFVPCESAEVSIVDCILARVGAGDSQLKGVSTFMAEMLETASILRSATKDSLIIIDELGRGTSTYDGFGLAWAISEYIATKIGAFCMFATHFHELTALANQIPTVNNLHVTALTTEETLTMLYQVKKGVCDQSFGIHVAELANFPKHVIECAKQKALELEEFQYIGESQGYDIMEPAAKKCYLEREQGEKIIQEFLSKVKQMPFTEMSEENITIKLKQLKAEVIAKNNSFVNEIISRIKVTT
# UniProt Q9Y6R0, sequence (Q9Y6R0 whole entry, looked up): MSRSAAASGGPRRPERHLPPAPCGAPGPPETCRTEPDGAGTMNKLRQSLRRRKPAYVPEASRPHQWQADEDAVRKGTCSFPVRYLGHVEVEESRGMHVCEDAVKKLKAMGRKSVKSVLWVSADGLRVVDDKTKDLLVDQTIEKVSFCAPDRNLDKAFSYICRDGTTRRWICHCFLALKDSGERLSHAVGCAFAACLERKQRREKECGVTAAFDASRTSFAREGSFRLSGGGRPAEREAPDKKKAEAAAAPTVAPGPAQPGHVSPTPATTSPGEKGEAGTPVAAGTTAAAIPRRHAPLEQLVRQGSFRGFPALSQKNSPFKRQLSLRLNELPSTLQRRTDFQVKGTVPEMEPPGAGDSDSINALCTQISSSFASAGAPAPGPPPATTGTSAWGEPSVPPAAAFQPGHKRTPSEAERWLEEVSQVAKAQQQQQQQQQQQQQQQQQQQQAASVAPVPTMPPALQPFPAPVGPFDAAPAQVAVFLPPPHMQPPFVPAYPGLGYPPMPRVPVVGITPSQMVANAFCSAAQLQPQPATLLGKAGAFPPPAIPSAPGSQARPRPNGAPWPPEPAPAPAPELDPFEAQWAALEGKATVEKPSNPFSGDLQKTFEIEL
# UniProt Q16656, sequence (Q16656 whole entry, looked up): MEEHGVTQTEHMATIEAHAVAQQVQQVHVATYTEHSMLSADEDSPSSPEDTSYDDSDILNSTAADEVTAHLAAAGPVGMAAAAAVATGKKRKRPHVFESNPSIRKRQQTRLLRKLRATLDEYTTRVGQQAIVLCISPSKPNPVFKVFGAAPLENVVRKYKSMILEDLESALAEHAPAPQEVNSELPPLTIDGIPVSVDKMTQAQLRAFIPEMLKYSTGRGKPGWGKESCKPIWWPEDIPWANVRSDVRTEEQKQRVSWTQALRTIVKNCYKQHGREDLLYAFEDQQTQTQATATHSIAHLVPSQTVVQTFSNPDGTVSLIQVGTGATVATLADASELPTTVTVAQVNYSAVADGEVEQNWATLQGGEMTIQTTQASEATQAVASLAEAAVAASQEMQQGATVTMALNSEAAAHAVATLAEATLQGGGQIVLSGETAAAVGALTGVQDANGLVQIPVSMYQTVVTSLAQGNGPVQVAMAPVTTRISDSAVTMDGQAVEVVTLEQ
# UniProt Q9BWT6, sequence (Q9BWT6 whole entry, looked up): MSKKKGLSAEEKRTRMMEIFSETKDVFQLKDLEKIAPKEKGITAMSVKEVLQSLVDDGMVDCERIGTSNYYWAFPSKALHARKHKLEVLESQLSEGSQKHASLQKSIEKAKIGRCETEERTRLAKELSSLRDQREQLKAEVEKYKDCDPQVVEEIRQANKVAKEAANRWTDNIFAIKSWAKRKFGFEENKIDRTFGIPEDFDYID
Target,log2 fold change (bafetinib),log2 fold change [1],log2 fold change (nilotinib),log2 fold change [2],log2 fold change (dasatinib),log2 fold change [3],log2 fold change [4],log2 fold change [5],log2 fold change (tipifarnib),log2 fold change (mubritinib)
OXA1L (UniProt Q15070),-0.152,-0.032,0.013,-0.019,-0.01,-0.029,0.013,0.038,0.004,0.003
OSTM1 (UniProt Q86WC4),-0.208,0.091,0.044,0.017,-0.086,-0.068,0.076,0.029,0.008,-0.048
OGFOD1 (UniProt Q8N543),-0.042,-0.033,-0.015,0.039,-0.009,-0.021,0.01,0.078,-0.05,-0.04
MMADHC (UniProt Q9H3L0),0.038,0.054,-0.068,-0.173,-0.155,0.023,-0.138,-0.063,0.024,-0.005
ORC5 (UniProt O43913),0.01,0.027,0.133,-0.001,-0.231,-0.114,0.067,0.044,0.031,0.045
MT-ND4 (UniProt P03905),-0.016,-0.118,0.006,-0.033,-0.009,-0.003,-0.004,-0.045,0.173,0.05
ORC3 isoform 2 (UniProt Q9UBD5),-0.032,0.099,-0.262,-0.254,-0.298,-0.118,0.067,0.109,0.086,0.029
NDUFS7 (UniProt O75251),-0.047,0.06,-0.03,0.021,0.01,-0.007,0.034,0.036,-0.035,0.095
NRF1 isoform 4 (UniProt Q16656),-0.057,0.023,-0.099,-0.152,-0.123,-0.042,0.054,-0.096,0.022,0.035
NUDT21 (UniProt O43809),0.074,-0.071,0.033,-0.798 (active),0.031,0.051,0.029,-0.039,-0.007,-0.008
MSH2 (UniProt P43246),0,0.04,-0.003,-0.103,-0.038,0.034,0.024,0.035,-0.063,0.156
PACS1 (UniProt Q6VY07),0.008,0.02,0.051,0.038,0.018,-0.018,-0.006,-0.098,-0.002,-0.021
MTMR14 (UniProt Q8NCE2),-0.051,-0.089,-0.023,-0.04,-0.063,0.016,-0.006,-0.084,-0.035,0.058
NFYB (UniProt P25208),-0.086,-0.006,0.074,-0.067,0.124,0.034,-0.012,-0.06,-0.019,0.127
NSMCE2 (UniProt Q96MF7),-0.059,0.282 (active),0.014,-0.202,0.025,0.016,0.016,-0.104,0.008,0.009
NCOR1 (UniProt O75376),-0.009,-0.056,0.182,-0.046,-0.091,0.058,0.041,-0.049,0.103,0.041
NOP56 (UniProt O00567),0.225,-0.099,0.098,-0.018,0.204,-0.026,-0.371,-0.18,0.201,-0.164
MTHFD1 (UniProt P11586),0.077,0.096,0.214 (active),-0.051,-0.135,0.019,0.069,0.021,-0.088,0.122
P4HA2 (UniProt O15460),0.012,-0.007,0.056,0.04,-0.057,-0.008,-0.102,-0.02,0.007,-0.059
NUMBL (UniProt Q9Y6R0),-0.002,0.113,-0.001,-0.136,-0.029,0.027,0.041,0.097,0.068,0.28
NAA38 isoform 2 (UniProt Q9BRA0),0,-0.019,-0.128,0.052,-0.051,-0.066,0.028,-0.047,-0.039,-0.03
NCKAP1 isoform 2 (UniProt Q9Y2A7),-0.028,0.08,-0.016,-0.045,-0.096,-0.04,0.04,-0.004,-0.005,0.002
MND1 (UniProt Q9BWT6),-0.168,0.042,0.032,0.003,-0.037,-0.015,-0.056,-0.132,0.04,0.043
OTUD6B (UniProt Q8N6M0),-0.014,0.105,-0.114,-0.067,-0.142,-0.031,0.044,0.067,-0.039,-0.02
NMNAT1 (UniProt Q9HAN9),0.052,-0.034,-0.073,0.023,0.159,-0.047,-0.143,-0.21,0.118,-0.047
NFATC3 (UniProt Q12968),0.041,-0.064,-0.121,-0.316,-0.042,-0.3,-0.073,0.191,0.01,-0.01
PAFAH1B2 (UniProt P68402),-0.025,0.035,0.067,-0.121,-0.011,-0.075,0.024,0.003,0.188,0.092
